Reference: PubChem BioAssay AID1159614 (National Center for Advancing Translational Sciences (NCATS), 2016)
In all, about 45,000 compounds went through this assay and about 65 (0.1%) were called active. Calls follow the shape of the dose curve; as a rule, active = well fitted activation curve with a large enough effect; inconclusive = small, poorly fitted or top-dose-only effect; inactive = no such curve, though single readings can be large or run the other way. The full list was thinned out, with actives kept by preference.

molecular target: Galactocerebrosidase (Homo sapiens) (UniProt P54803); experiment: A Novel Cell-Based Assay to Identify Small Molecules for B -Galactocerebrosidase; settings: 145M-Twi-hGALC-G270D cells (Twitcher mouse brain line with human GALC G270D), HMU-beta-Gal fluorescence, 48 h; series mostly up to 57.5 µM; activation: at the top concentration; also: 0% is about no effect; nearly all actives have a fitted effect of over 65% in size
Excerpt: Lysosomal storage diseases (LSDs) are caused by genetic mutations in genes encoding proteins important for normal lysosomal function. Globoid cell leukodystrophy (GLD), mostly known as Krabbe disease, is a prototype of the neurological LSDs caused by deficiency of beta-galactocerebrosidase (GALC). In brain specimens of GLD patients, psychosine levels are substantially elevated. At elevated concentrations, psychosine becomes cytotoxic to neuronal cells, particularly to oligodendrocytes (OLG), neural cells responsible for myelin formation. Therefore, the biochemical disturbances in GLD are manifested by different degrees of brain demyelination resulting in a broad spectrum of neurological manifestations. Most of the FDA-approved therapies are based on enzyme replacement therapeutic (ERT) agents, which treat non-neurological symptoms of Gaucher disease, Fabry disease, few mucopolysaccharidoses and Pompe disease. Unfortunately, in GLD, a primarily neurological LSD, ERT agents, as large molecular weight molecules unable to cross the blood-brain barrier, which makes this an inefficacious therapeutic approach. In GLD, increasing the residual GALC activity just above the critical threshold (~10% of wild type enzymatic activity), the cytotoxic levels of psychosine will be reduced, avoiding the OLGs apoptosis and the subsequent demyelination process. This will translate in disease stabilization and amelioration of GLD patient symptoms.
A cell-based assay in 1,536-well plate format was developed to implement a quantitative high-throughput screening (qHTS) assay using GLD-disease relevant cells to identify small molecules that produce enhancements of the residual enzymatic activity levels of mutants GALC found and prevalent in GLD patients. Compounds that are active may therefore have some therapeutic application for GLD. After the treatment of live cells for a determined period, using a fluorescent GALC specific substrate, the mutant residual GALC activity is measured. This cell-based qTHS assay was used to screen part of the MLPCN library for small molecule able to increase the mutant GALC enzymatic activity. In this assay, increased fluorescent signal corresponds to enhanced levels of mutant GALC residual enzymatic activity. Activation is the desired outcome for this assay.
NIH Chemical Genomics Center [NCGC]
NIH Molecular Libraries Probe Centers Network [MLPCN]
Assay Submitter (PI): Gustavo Maegawa MD,PhD, University of Florida, Gainesville, FL
2)#Two cell lines were established for the assay: 145M-Twi-hGALC-G270D (brain-derived Twitcher cell line stably expressing human GALC-G270D) and 145M-Twi-hGALC-WT (same 145M-Twi stably expressing human GALC wild type). The Twitcher is the murine C57B/6 model for GLD with naturally occurring homozygous nonsense GALC mutation. The 145M-Twi cell line was established at Maegawa lab (Ribbens J et al 2014).
a.#Media: DMEM/F12 (1:1) with 10% fetal bovine-serum (FBS) with penicillin/streptomycin (PS-1X - 100 I.U./mL of penicillin+100 ug/mL of streptomycin).
b.#The 6-Hexadecanoylamino-4-methylumbelliferyl-b-D-galactoside (HMU-B-gal) substrate was prepared as per Wiederschain et al 1992. Using 20-mL borosilicate tubes, 2.20 mg of HMU-b-Gal was added in each tube to prepare substrate-film with a final air-nitrogen stream evaporation to remove all diluent solvents.
c.#The HMUb-Gal substrate buffer consists of 0.2 M Na2HPO4 (sodium phosphate dibasic)/ 0.1 M Citric Acid with the pH adjusted to 5.2 using HCl. Sodium Azide at 0.02% and Sodium Taurocholate (NaTC) at 1 mg/mL were added to this substrate buffer.
d.#The HMU-b-Gal stopping buffer consist of 0.5 M NaHCO3 (sodium bicarbonate) /0.5 M Na2CO3 (sodium carbonate). […] Triton X-100 at 0.25% was added.
4)#Preparation of HMU-b-Gal substrate tubes
Adding 18.6 mL of the HMUb-Gal substrate buffer to each 20-mL tube (2.20 mg of HMU-b-Gal) will reach a concentration of 0.2 mM. Vortex well the tube until the solution is fully homogenized (clear cloudy solution). […]

Galactocerebrosidase (Homo sapiens), sequence (P54803 whole entry G286D): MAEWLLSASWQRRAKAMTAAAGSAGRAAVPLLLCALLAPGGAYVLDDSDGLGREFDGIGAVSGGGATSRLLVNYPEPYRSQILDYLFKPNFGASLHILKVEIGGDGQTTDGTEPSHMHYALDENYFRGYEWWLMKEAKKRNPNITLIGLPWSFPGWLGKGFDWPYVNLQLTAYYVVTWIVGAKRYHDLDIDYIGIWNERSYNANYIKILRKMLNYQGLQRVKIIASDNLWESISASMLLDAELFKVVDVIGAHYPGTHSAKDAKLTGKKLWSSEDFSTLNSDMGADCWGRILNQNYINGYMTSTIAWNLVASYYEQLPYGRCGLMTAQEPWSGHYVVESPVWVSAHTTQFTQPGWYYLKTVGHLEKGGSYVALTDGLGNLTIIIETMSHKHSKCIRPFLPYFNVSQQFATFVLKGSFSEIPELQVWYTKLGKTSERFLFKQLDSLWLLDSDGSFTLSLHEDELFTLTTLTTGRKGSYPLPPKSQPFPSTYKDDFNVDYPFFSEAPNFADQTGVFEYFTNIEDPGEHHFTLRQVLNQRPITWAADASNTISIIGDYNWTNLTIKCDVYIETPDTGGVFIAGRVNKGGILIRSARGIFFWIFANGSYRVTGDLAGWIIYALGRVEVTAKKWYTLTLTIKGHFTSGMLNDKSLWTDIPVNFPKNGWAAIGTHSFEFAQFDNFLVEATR

activation, inactive:
O=C(Nc1ccc(S(=O)(=O)N2CCC(c3nc4ccccc4s3)CC2)cc1)c1ccccc1F -7.74%
Cc1cccc(OCCSc2nc3ccc(NC(=O)COc4ccccc4C)cc3s2)c1 -6.58%
Cc1nc(N2CCOCC2)c2c(C(=O)NCc3cccc(Cl)c3)c(C)oc2n1 -10.9%
Cc1noc2ncnc(NCc3ccccc3Cl)c12 -36.2%
COc1cc(Cl)c(NC(=O)C(NS(=O)(=O)c2cccs2)C(C)C)c(OC)c1 (stereo unspecified) -11.2%
Cc1nn(C(C)C(=O)Nc2ccc(C(C)C)cc2)c(=O)c2c1sc1ccccc12 (stereo unspecified) -10.5%
Cc1ccccc1CSc1nc(-c2ccccc2)nc2c1Cc1c(CO)cnc(C)c1O2 -9.17%
Cc1cccc(C(=O)Nc2ccc(S(=O)(=O)N3CCCCC3c3cccnc3)cc2)c1 (stereo unspecified) 3.79%
Brc1cccc(-c2nnn3c2nc(NC2CCCCC2)c2ccccc23)c1 -7.7%
Brc1ccc2c(c1)NC(c1cccnc1)=NC(c1ccccc1)=N2 -18%
Cc1cc(NS(=O)(=O)c2ccc3oc(=O)c4ncn(C)c4c3c2)ccc1Br -7.99%
Cc1ccc(C)c(CN2C(=O)c3ccccc3S(=O)c3ccc(C(=O)N4CCOCC4)cc32)c1 (stereo unspecified) 4.19%
COc1ccc(CNC(=O)c2ccc3c(O)c(S(=O)(=O)c4ccccc4)c(=O)[nH]c3c2)cc1 -15.3%
Cc1nn(C)c2c1c(C(F)(F)F)cc(=O)n2C(C)C(=O)NCc1ccc(Cl)cc1 (stereo unspecified) -22.1%
CCc1ccc(N2C(=O)CN(S(=O)(=O)CC)CC2(C)C(=O)NC2CCCCC2)cc1 (stereo unspecified) 0.64%
O=C(Nc1ccccc1Br)c1cc(CN2CCCC2)on1 8.06%
Cc1cccc(Cn2c(=O)n(CCC(=O)NCCc3ccc(Cl)cc3)c(=O)c3sccc32)c1 -0.804%
CCCn1c2ccccc2c2cnn(CC(=O)N(C)c3ccccc3CC)c(=O)c21 0.489%
Cc1ccc(NC(=O)c2ccc(CN3CC(=O)N4CCCCC4C3=O)cc2)c(Cl)c1 (stereo unspecified) -34.4%
COc1cccc2c1cc1c(=O)n(CC(=O)N3CCN(c4cccc(Cl)c4)CC3)nc(C)n12 -10.9%
CCC(=O)Nc1cccc(C(=O)OCc2cc(=O)n3nc(CC)sc3n2)c1 -6.34%
COc1ccc2cc(CNc3ccc(OC)c(OC)c3)c(=O)n(CC(=O)Nc3ccccc3F)c2c1 -18.6%
CCNC(=O)c1cc2n(n1)CCCN(Cc1ccc(C)cc1)C2=O 2.77%
Cc1cccn2c(=O)c(C(=O)NC(C)c3ccccc3)cnc12 (stereo unspecified) -3.71%
Oc1ccc(-c2nc3ccc(Cl)cn3c2Nc2ccc3c(c2)OCO3)cc1 -17%
COc1cccc(CN2CCc3nc(SCC(=O)Nc4ccccc4)[nH]c(=O)c3C2)c1 -3.87%
CCCc1nn2c(=O)cc(COC(=O)c3ccc(NC(=O)C(C)Oc4ccccc4)cc3)nc2s1 (stereo unspecified) -6.74%
CCc1nc2ccc(C(=O)N3CCN(c4cc(Cl)ccc4C)CC3)cc2nc1CC -15.1%
Cc1cccc(CC(=O)N2CC(=O)Nc3ccc(F)cc3C2c2ccccc2)c1 (stereo unspecified) -6.7%
COc1ccc(S(=O)(=O)NCc2cccn2Cc2cccc(C)c2)cc1Cl -40.9%
CC1CCCN(c2cc3c(cc2F)c(=O)c(S(=O)(=O)c2cccc(Cl)c2)cn3Cc2ccccc2)C1 (stereo unspecified) -16.9%
Cc1cc(C)c(-c2n[nH]c3c2C(c2ccccc2F)N(CCO)C3=O)c(O)c1 (stereo unspecified) -9.56%
Cc1cccc(NC(=O)Cn2c(C(F)(F)F)nc3ccccc32)c1C 5.17%
Cc1ccccc1-c1nc(CS(=O)(=O)CC(=O)Nc2cc(Cl)cc(Cl)c2)c(C)o1 -3.85%
Cc1cc(C)cc(OCC(=O)Nc2nc(-c3ccc(F)cc3)ns2)c1 5.22%
O=C(NC1CCN(Cc2ccccc2)CC1)c1ccc(Cn2c(=O)c3ccccc3n(Cc3cccc(F)c3)c2=O)cc1 -3.67%
Cc1cc(NC(=O)c2ccc(-c3ccc(Cl)cc3)o2)cc(-c2nc3ncccc3o2)c1O -5.71%
Cc1ccc(C)c(Oc2c(C(F)(F)F)oc3c(CN4CCN(C)CC4)c(O)ccc3c2=O)c1 -12.2%
O=C(Nc1ccccc1Cl)N1CCC(CN2CCCC2)CC1 -6.85%
CCOC(=O)c1nnn(CC(=O)NC(=O)Nc2ccccc2F)c1C(=O)OCC -12.9%
Cc1ccccc1NC(=O)CN1C(=O)C(C)(C)c2ccccc21 -12%
CCc1ccc(NC(=O)CCS(=O)(=O)c2cc3c(cc2Cl)NC(=O)CO3)cc1 2.42%
Cc1ccc(N(CC(=O)NCC(C)c2ccccc2)S(=O)(=O)N(C)C)cc1 (stereo unspecified) 2.28%
CCOCCCn1c(SCC(=O)Nc2ccc(CC)cc2)nc2ccccc2c1=O -12.9%
CCc1cc2c(cc3c(=O)n(CC(=O)NCCc4ccc(OC)c(OC)c4)ncn32)s1 -10.5%
Cc1cccc(NC(=O)c2nnn(CC(=O)Nc3ccc(C(C)C)cc3)c2N)c1C -16.1%
Oc1c(C(c2ccccc2Cl)N2CCOCC2)sc2nc(-c3ccco3)nn12 (stereo unspecified) -10.8%
Cc1ccc(OCCn2c(CNc3ccccc3C)nc3ccccc32)cc1 -7.23%
Cc1cccc(Cn2c(SCc3ccc(C(=O)N4CCC(C)CC4)cc3)nc3ccncc32)c1 1.12%
COc1ccc(CNS(=O)(=O)c2ccc(-c3cnc(C4CC4)o3)cc2)cc1 -16.4%
COc1ccc(S(=O)(=O)N2CCN(c3ccc(F)cc3)CC2)cc1-c1noc(C)n1 -17.9%
O=C(NCc1ccccc1Cl)C1CCN(c2ncnc3c2nc2n3CCCCC2)CC1 -0.25%
COC(=O)c1ccc(NC(=O)CCc2c(C)nc3c(c(C)nn3-c3ccc(C)cc3)c2C)cc1 -11.7%
Cc1ccc(-n2c(SCC(=O)c3ccccc3)nc3c([nH]c4ccccc43)c2=O)cc1 3.45%
CCc1ccc(NC(=O)c2sc3nc4c(cc3c2N)CN(CC)CC4)cc1 -6.64%
CCN(CC)c1ccc(NC(=O)Cn2nc3c(cc2=O)CCCC3)c(C)c1 -1.81%
CC(=O)OC1=C(C(C)=O)N(Cc2ccccc2)S(=O)(=O)c2ccccc21 -7.78%
COc1cccc(C2C(C(=O)Nc3ccc(C)cc3C)=C(C)Nc3c(C(=O)Nc4ccccc4)cnn32)c1 (stereo unspecified) -4.64%
COc1ccc(CNC(=O)CSc2n[nH]c(-c3ccc(F)cc3)n2)cc1 3.05%
CCn1c2c(c(=O)n3ncc(C(=O)N4CCN(c5ccccc5)CC4)c13)CN(Cc1ccc(OC)cc1)CC2 -22.7%
CCc1nnc(SCC(=O)Nc2cc(OC)ccc2OC)nc1CC -10.7%
Cc1ccccc1OCC(=O)Nc1c(C(=O)Nc2ccccc2F)oc2ccccc12 -15.2%
COc1ccc(-n2ccn(CC(=O)Nc3ccc(C)c(C)c3)c(=O)c2=O)cc1OC -14.7%
Cc1ccc(C(=O)Nc2ccc(OCc3cc(=O)n4c5c(sc4n3)CCCC5)cc2)cc1 -12.7%
Cc1cccc(OCCSc2nc3ccccc3n2CC(=O)N2CCCCC2)c1C -30.3%
CCc1cc2c(cc3c(=O)n(CC(=O)N4CCN(c5cc(Cl)ccc5C)CC4)nc(CC)n32)s1 -11.4%
Cc1cccc(N2CCN(C(=O)CCSCc3ccccc3F)CC2)c1C -9.85%
Cc1cccc(NC(=O)Cn2c(=O)n(CCC(C)C)c(=O)c3cccnc32)c1 -14%
O=[N+]([O-])c1cc(-c2nc(-c3ccccc3)no2)ccc1NCc1ccco1 -6.22%
CN1CCN(C(CNC(=O)c2ccccc2F)c2ccc3c(c2)OCO3)CC1 (stereo unspecified) -6.11%
COc1ccc(C)cc1NC(=O)CCc1c(C)nn(-c2ccc(N3CCOCC3)nn2)c1C -3.44%
Cc1ccc(S(=O)(=O)NC2(C(F)(F)F)NC(=O)N(CCc3ccccc3)C2=O)cc1 (stereo unspecified) -13.9%
CCc1cccc(C)c1NS(=O)(=O)c1c(C)nc2sccn2c1=O -9.4%
O=C(Nc1nc2c(s1)CCCC2)c1ccccc1F -19%
Cc1ccc(-c2nc3ccccn3c2Nc2c(C)cccc2C)o1 -10.6%
Cc1cc(C)c(NC(=O)CSc2nc3nccnc3c(=O)n2CCc2c[nH]c3ccccc23)c(C)c1 -6.62%
